# Experimental data reported in PubChem BioAssay.
# Where “and” joins values, the source holds several entries; their conditions need not be identical. Equal entries are not always repeated. Results filed as inconclusive are left out. Calls of active or inactive are those of the source.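 Rule for the calls, unless noted: active = normalized viability below 100% at a tested concentration; inactive = the rest.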
# Experiments:
# [1] = liver-stage malaria parasite growth inhibition, primary screen, cell-based, HepG2, luciferase luminescence, HepG2 viability (AID 624349; in the data active = parasite load remaining mostly below about 12%, no sharp cut-off; inactive = mostly above about 10%;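 note: 100% = mean of DMSO negative control wells on the same plate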); conditions: P. berghei liver stage in HepG2, luciferase luminescence, concentration not given here; parasite load remaining: stronger effect = lower value; viability: measured here: HepG2 viability without parasites
# [2] = stimulators of nuclear beta-catenin in C2C12, primary screen, imaging, WNT3A-conditioned medium, mouse C2C12, NPC library (AID 1117326; in the data active = nuclear beta-catenin stimulation mostly above about 4.2%, no sharp cut-off; inactive = mostly below about 10%); conditions: stronger effect = higher value
# [3] = stimulators of insulin release from INS-1E, primary screen, cell-based, 5 mM glucose, NPC library (AID 1117329;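 active = compound raises insulin release from rat beta cells at 5 mM glucose, no numeric limit stated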); conditions: rat INS-1E insulin secretion, at 10 µM, stronger effect = higher value
# [4] = growth inhibition of GSK3B-pretreated HCT116 cells – cell-based, CellTiter-Glo, 0.2 to 20 µM (AID 1117336;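 active = compounds lowering colon cancer cell viability after pretreatment blocking the GSK3B kinase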); conditions: HCT116 viability after GSK3B inhibitor, at 20 µM, stronger effect = higher value
# [5] = inhibition of endothelial tube formation, primary screen, imaging, VEGF stimulated, CD31 staining, tube area, NPC library (AID 1117340;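 active = compound that reduces growth-factor-driven endothelial tube area in a mixed cell culture, no cutoff stated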); conditions: VEGF-stimulated ADSC/ECFC co-culture, at 10 µM, stronger effect = higher value
# [6] = glucagon-like peptide 1 release enhancers, primary assay, NCI-H716 cell line, NPC library (AID 1117341;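 active = compound raises GLP1 secretion from the human gut endocrine cells, with no numeric limit stated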); conditions: NCI-H716 cells, at 10 µM, stronger effect = higher value
# [7] = HCT116 colon cancer cell growth inhibition, primary screen, CellTiter-Glo luminescence, NPC library (AID 1117342;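 active = compounds that lower survival of HCT116 colon cancer cells in the luminescence readout, no numeric limit stated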); conditions: at 20 µM (top of the series)
# [8] = CellTiter-Glo luminescent readout of SW480 viability loss, NPC library primary (AID 1117343;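 active = compounds that lower viability of the colon cancer cells in the luminescence readout, with no numeric limit stated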); conditions: CellTiter-Glo luminescence; at 20 µM (top of the series) unless noted
# [9] = decreased DLD-1 cellular survival, CellTiter-Glo luminescent readout, NPC compound collection, primary HTS (AID 1117346;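 active = compounds that lower survival of DLD-1 colon cancer cells in the luminescence readout, no cutoff given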); conditions: DLD-1 viability, CellTiter-Glo luminescence; at 20 µM (top of the series)
# [10] = growth inhibition of DIPG glioma cells, dose response, cell-based, JHH-DIPG-1, MIPE4.0, CellTiter-Glo, qHTS (AID 1347062; cut-off not given, nearly all actives have AC50 up to about 27 µM;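 for AC50: cells exposed to compound for two days before readout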); conditions: JHH-DIPG-1 viability, CellTiter-Glo ATP luminescence
# [11] = sensitizers of A549 cells to miR-34 induction, primary screen, imaging, A549 dox-inducible miR-34, nuclei and caspase counts (AID 1347080;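 active = compounds whose cell count with miR-34 switched on is under 0.7 times the count with it off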); conditions: A549 miR-34 inducible, Hoechst nuclei count, 48 h
# [12] = survival rescue of mitochondrial mutant cells in low glucose, primary screen, MELAS cybrids, Rieske KO mouse fibroblasts, CellTiter-Glo (AID 1508586;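 active = mean z-score across replicates of 1.96 or higher in either the MELAS or the Rieske mutant cell line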;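 note: z relative to plate mean and SD of compound and empty wells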)
# [13] = viability rescue of complex I mutant cybrids, primary screen, cell-based, galactose medium, ATP luminescence (AID 1645843;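 active = z-score of at least 1.8 in each of two replicates, scored against plate mean and spread of sample wells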;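 note: positive z means more ATP and so rescue of galactose-driven cybrid death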); conditions: complex I mutant cybrid cells, 72 h, stronger effect = higher value
# [14] = growth inhibition of DIPG glioma cells, dose response, cell-based, SU-DIPG-IV, MIPE4.0, CellTiter-Glo, qHTS (AID 1347063; cut-off not given, nearly all actives have AC50 up to about 30 µM;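 note: compound exposure lasted 48 hours before the viability readout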); conditions: SU-DIPG-IV viability, CellTiter-Glo ATP luminescence
# [15] = viability loss in pontine glioma line – cell-based, SU-DIPG-XXV, MIPE5.0, CellTiter-Glo, qHTS, dose response (AID 1347065; cut-off not given, nearly all actives have AC50 up to about 26 µM;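 note: cells exposed to compound for 48 hours before ATP readout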); conditions: CellTiter-Glo ATP luminescence
# [16] = JHH-DIPG-1 glioma cell viability, MIPE5.0 library, CellTiter-Glo luminescence, qHTS (AID 1347067; cut-off not given, nearly all actives have AC50 up to about 26 µM;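 note: cells exposed to compound for 48 hours before readout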); conditions: JHH-DIPG-1 glioma viability, CellTiter-Glo ATP luminescence
# [17] = ovarian cancer cell viability with rucaparib, profiling panel, oncology-focused library, rucaparib conditional (AID 1508598); conditions: patient-derived ovarian cancer cells, CellTiter-Glo viability, 144 h, stronger effect = lower value
# [18] = stronger effect = lower value, cell number ratio, induced over uninduced
# [19] = measured here: relative caspase fold change +Dox/-Dox
# [20] = measured here: total cells with miR-34 induction, stronger effect = lower value
# [21] = measured here: total cells without miR-34 induction
# [22] = MELAS cybrid survival, CellTiter-Glo 48 h, stronger effect = higher value
# [23] = Rieske KO mouse fibroblast survival, CellTiter-Glo 72 h
compound,measurement,setting,value
CCC(C)(C)c1ccc(CC(C)CN2C[C@@H](C)O[C@@H](C)C2)cc1 (stereo not given in full),parasite load remaining,[1],32.9% (inactive)
same,viability,[1],99%
same,nuclear beta-catenin stimulation,[2]; at 10 µM,0.2% (inactive)
same,nuclear beta-catenin stimulation,"[2]; stimulation, at 2 µM",0.5%
same,insulin secretion stimulation,[3],-2.9% (inactive)
same,viability decrease,[4],23.9% (inactive)
same,tube area decrease,[5],-0.6% (inactive)
same,GLP1 secretion stimulation,[6],11.9% (inactive)
same,inhibition of viability,[7],10.2% (inactive)
same,viability decrease (inhibition),[8],83.9% (active)
same,viability decrease (inhibition),[9],55.5% (active)
same,outcome,[10],inactive
same,fold change,[11]; [18],0.818 (inactive) and 0.902 (inactive)
same,fold change,[11]; [19],0.996 and 1.18
same,cell count,[11]; [20],6710 and 9820
same,cell count,[11]; [21],8200 and 10900
same,z-score,[12]; [22],-0.995 (inactive) and -0.921 (inactive)
same,z-score,[12]; [23],-0.654 and -0.53
same,z-score,[13],-1.82 (inactive)
COc1cc(Nc2c(C#N)cnc3cc(OCCCN4CCN(C)CC4)c(OC)cc23)c(Cl)cc1Cl,nuclear beta-catenin stimulation,[2]; at 10 µM,17.6% (inactive)
same,nuclear beta-catenin stimulation,"[2]; stimulation, at 2 µM",-1%
same,insulin secretion stimulation,[3],2.2% (inactive)
same,viability decrease,[4],110% (active)
same,tube area decrease,[5],1.5% (inactive)
same,GLP1 secretion stimulation,[6],47.9% (active)
same,inhibition of viability,[7],113% (active)
same,viability decrease (inhibition),[8],132% (active)
same,viability decrease (inhibition),[9],102% (active)
same,AC50,[10],20.9 µM (active)
same,AC50,[14],20.9 µM (active)
same,AC50,[15],13.2 µM (active)
same,AC50,[16],11.8 µM (active)
same,fold change,[11]; [18],0.893 (inactive)
same,fold change,[11]; [19],0.682
same,cell count,[11]; [20],986
same,cell count,[11]; [21],1100
same,z-score,[12]; [22],2.73 (active)
same,z-score,[12]; [23],-0.399
same,viability,"[17]; at 0.000305 µM, OCI-C5x cells, with rucaparib 10 µM, 100% = cells with rucaparib alone",120% (inactive)
same,viability,"[17]; at 0.000305 µM, OCI-C5x cells, without rucaparib",107% (inactive)
same,viability,"[17]; at 0.000305 µM, OCI-P5x cells, with rucaparib 20 µM, 100% = cells with rucaparib alone",88.1% (active)
same,viability,"[17]; at 0.000305 µM, OCI-P5x cells, without rucaparib",68.6% (active)
same,viability,"[17]; at 0.00122 µM, OCI-C5x cells, with rucaparib 10 µM, 100% = cells with rucaparib alone",121% (inactive)
same,viability,"[17]; at 0.00122 µM, OCI-C5x cells, without rucaparib",109% (inactive)
same,viability,"[17]; at 0.00122 µM, OCI-P5x cells, with rucaparib 20 µM, 100% = cells with rucaparib alone",87.4% (active)
same,viability,"[17]; at 0.00122 µM, OCI-P5x cells, without rucaparib",30.3% (active)
same,viability,"[17]; at 0.00488 µM, OCI-C5x cells, with rucaparib 10 µM, 100% = cells with rucaparib alone",119% (inactive)
same,viability,"[17]; at 0.00488 µM, OCI-C5x cells, without rucaparib",107% (inactive)
same,viability,"[17]; at 0.00488 µM, OCI-P5x cells, with rucaparib 20 µM, 100% = cells with rucaparib alone",101% (inactive)
same,viability,"[17]; at 0.00488 µM, OCI-P5x cells, without rucaparib",102% (inactive)
same,viability,"[17]; at 0.0195 µM, OCI-C5x cells, with rucaparib 10 µM, 100% = cells with rucaparib alone",122% (inactive)
same,viability,"[17]; at 0.0195 µM, OCI-C5x cells, without rucaparib",104% (inactive)
same,viability,"[17]; at 0.0195 µM, OCI-P5x cells, with rucaparib 20 µM, 100% = cells with rucaparib alone",96.8% (active)
same,viability,"[17]; at 0.0195 µM, OCI-P5x cells, without rucaparib",102% (inactive)
same,viability,"[17]; at 0.0781 µM, OCI-C5x cells, with rucaparib 10 µM, 100% = cells with rucaparib alone",132% (inactive)
same,viability,"[17]; at 0.0781 µM, OCI-C5x cells, without rucaparib",111% (inactive)
same,viability,"[17]; at 0.0781 µM, OCI-P5x cells, with rucaparib 20 µM, 100% = cells with rucaparib alone",94.7% (active)
same,viability,"[17]; at 0.0781 µM, OCI-P5x cells, without rucaparib",103% (inactive)
same,viability,"[17]; at 0.313 µM, OCI-C5x cells, with rucaparib 10 µM, 100% = cells with rucaparib alone",125% (inactive)
same,viability,"[17]; at 0.313 µM, OCI-C5x cells, without rucaparib",101% (inactive)
same,viability,"[17]; at 0.313 µM, OCI-P5x cells, with rucaparib 20 µM, 100% = cells with rucaparib alone",80.8% (active)
same,viability,"[17]; at 0.313 µM, OCI-P5x cells, without rucaparib",91% (active)
same,viability,"[17]; at 1.25 µM, OCI-C5x cells, with rucaparib 10 µM, 100% = cells with rucaparib alone",113% (inactive)
same,viability,"[17]; at 1.25 µM, OCI-C5x cells, without rucaparib",108% (inactive)
same,viability,"[17]; at 1.25 µM, OCI-P5x cells, with rucaparib 20 µM, 100% = cells with rucaparib alone",57.8% (active)
same,viability,"[17]; at 1.25 µM, OCI-P5x cells, without rucaparib",95.2% (active)
same,viability,"[17]; at 5 µM, OCI-C5x cells, with rucaparib 10 µM, 100% = cells with rucaparib alone",49.5% (active)
same,viability,"[17]; at 5 µM, OCI-C5x cells, without rucaparib",61.4% (active)
same,viability,"[17]; at 5 µM, OCI-P5x cells, with rucaparib 20 µM, 100% = cells with rucaparib alone",24.4% (active)
same,viability,"[17]; at 5 µM, OCI-P5x cells, without rucaparib",42% (active)
